Compounds without any hit were thinned out: in the full panel of roughly 83,000, 20% have a hit.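 Percent growth is the endpoint: 0 to 100 indicates growth inhibition (40 means 60% inhibition), 0 means no net growth, and negative values indicate cell death.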 A number with no mark means an inactive call. Activity calls are given as the source filed them. Rule for the calls: active = growth percent below 10; inactive = the rest.
How the values were obtained:
Assay in all cases: NCI-60 one-dose screen, 48 h (100 = growth as untreated, 0 = no growth, -100 = all killed)
Conditions in all cases: 10 µM unless noted
DU-145 prostate = tested on: DU-145 prostate
K-562 leukemia = tested on: K-562 leukemia
MALME-3M melanoma = tested on: MALME-3M melanoma
MDA-MB-231 breast = tested on: MDA-MB-231 breast
RXF 393 renal = tested on: RXF 393 renal
SF-268 CNS = tested on: SF-268 CNS
SF-295 CNS = tested on: SF-295 CNS
UACC-257 melanoma = tested on: UACC-257 melanoma
M14 melanoma = tested on: M14 melanoma
HCT-15 colon = tested on: HCT-15 colon
HT29 colon = tested on: HT29 colon
SNB-75 CNS = tested on: SNB-75 CNS
SNB-19 CNS = tested on: SNB-19 CNS
U251 CNS = tested on: U251 CNS
PC-3 prostate = tested on: PC-3 prostate
SK-MEL-5 melanoma = tested on: SK-MEL-5 melanoma
UACC-62 melanoma = tested on: UACC-62 melanoma
LOX IMVI melanoma = tested on: LOX IMVI melanoma
SK-MEL-28 melanoma = tested on: SK-MEL-28 melanoma

| SMILES | growth (DU-145 prostate) | growth (K-562 leukemia) | growth (MALME-3M melanoma) | growth (MDA-MB-231 breast) | growth (RXF 393 renal) | growth (SF-268 CNS) | growth (SF-295 CNS) | growth (UACC-257 melanoma) | growth (M14 melanoma) | growth (HCT-15 colon) | growth (HT29 colon) | growth (SNB-75 CNS) | growth (SNB-19 CNS) | growth (U251 CNS) | growth (PC-3 prostate) | growth (SK-MEL-5 melanoma) | growth (UACC-62 melanoma) | growth (LOX IMVI melanoma) | growth (SK-MEL-28 melanoma) |
| --- | --- | --- | --- | --- | --- | --- | --- | --- | --- | --- | --- | --- | --- | --- | --- | --- | --- | --- | --- |
| O=C(O)c1ccccc1Nc1cccc(S(F)(F)(F)(F)F)c1 | 107% | 107% | 101% | 110% | 116% | 94.2% | 99.4% | 102% | 102% | 94.7% | 84.2% | 91.3% | 98.7% | 85.7% | 95.9% | 95.6% | 93.7% | 92.4% | 108% |
| CC/C=C\C[C@H](F)C/C=C1/C(=O)C=C[C@@H]1C/C=C\CCCC(=O)O | 66.3% | 10.3% | 59.2% | 73% | 75% | 82.3% | 96.2% | 49.7% | 32.1% | 29.4% | 29.5% | 81.4% | 63.5% | 19.2% | 55% | 15.5% | 27.5% | -42.6% (active) | 46.7% |
| COc1cc(NCCCCN=C(N)N)c2ncccc2c1 | 108% | 84.6% | 13.6% | 63.5% | 112% | 30.4% | 87% | 102% | 96.5% | 99.9% | 79.6% | 48.6% | 81.2% | 48.7% | 79.1% | 89.2% | 87.9% | 101% | 98.9% |
| COc1ccc(/C(=C/c2ccc3ccccc3c2)c2nn[nH]n2)cc1OC | 20.9% | 17.8% | 49.1% | 44.8% | -13.3% (active) | 53.3% | 4.59% (active) | 66.3% | 10.9% | 31.1% | 5.54% (active) | -7.45% (active) | 51.1% | 14.3% | 18.6% | 23.5% | 21.5% | 37.6% | 56.6% |
| COc1ccc(/C=C/C(=O)c2c(O)c(C)c(O)c3c2OC2=CC(O)=C(C(C)=O)C(=O)[C@]23C)cc1 | 8.23% (active) | -21.3% (active) | -57.1% (active) | -26.2% (active) | -33.3% (active) | -17.5% (active) | -22.7% (active) | -19.2% (active) | -7.97% (active) | -21.3% (active) | -27.2% (active) | -33% (active) | -14.9% (active) | -27.9% (active) | -2.15% (active) | -85.5% (active) | -59.9% (active) | -43.4% (active) |  |
| ClC1=C2NC=NC2n2c(nnc2-c2ccc(Cl)cc2)N1 (stereo not drawn) | 112% | 91.1% | 129% | 95.6% | 101% | 111% | 97.8% | 101% | 102% | 96.4% | 91.5% | 107% | 92.7% | 89.6% | 89.9% | 96.9% | 92.1% | 108% | 102% |
| O=C(C[C@@H](C(=O)NCc1cccc(C(F)(F)F)c1)N1C(=O)[C@@H](N2C(=O)OC[C@@H]2c2ccccc2)[C@H]1/C=C/c1ccccc1)NC1CCN(Cc2ccccc2)CC1 | 67.2% | -51% (active) | -17.1% (active) | 64.3% | 74.4% | 57.9% | 102% | 77.4% | 83.2% | 61.1% | 2.51% (active) | 71.7% | 84.6% | 70.9% | 54.4% | 43.1% | 73.3% | 23.9% | 81.5% |
| O=C(Nc1ccc(Nc2cc(Nc3ccccc3)ncn2)cc1)Nc1cc(C(F)(F)F)ccc1F | 65.7% | 56.1% | 85.9% | 56.9% | 61.2% | 94.6% | 84.2% | 73.6% | 57.4% | 70.9% | 58.4% | 57.1% | 87.4% | 64.2% | 55.8% | 82% | 65.8% | 63.6% | 71.9% |
| COc1ccc(CN(c2ccc(C)cc2)C2OC(=O)c3ccccc32)cc1OC (stereo not drawn) | 115% | 99.6% | 104% | 117% | 104% | 113% | 100% | 95% | 110% | 96.3% | 97.9% | 90.3% | 96.5% | 86.3% | 90.6% | 94.7% | 94.9% | 93.2% | 108% |
| CC(=O)N1CC(Nc2ccc(OC(F)(F)F)cc2)=CC1=O | 27% | 8.54% (active) | 55.7% | 55% | 39.6% | 59.8% | 14.7% | 46.6% | 4.04% (active) | 30.8% | 7.79% (active) | 9.15% (active) | 42.3% | 28.6% | 30.6% | 21.2% | 39.1% | 43.7% | 56.5% |
| CC[n+]1ccc2c(c1)C(=O)c1nccc3c1c-2nc1ccccc13 | -10.9% (active) | 20% | -85.5% (active) | -8.92% (active) | -2.9% (active) | -16.4% (active) | -27.6% (active) | -8.02% (active) | -16.3% (active) | 48.5% | 10% | -75.2% (active) | -70.5% (active) | -60% (active) | 3.26% (active) | -28.3% (active) | -57.7% (active) | -3.96% (active) | 1.07% (active) |
| CC(C)(C)c1nn(-c2ccccc2)c2c1CC1(CN2Cc2ccc3c(c2)OCO3)C(=O)c2ccccc2C1=O | 112% | 89.8% | 148% | 94.6% | 93% | 111% | 106% | 104% | 120% | 105% | 103% | 120% | 111% | 105% | 91.8% | 99.2% | 92.3% | 103% | 116% |
| CSc1ccc(N=C=C(c2ccccc2)c2ccccc2)cc1 | 109% | 60.4% | 105% | 84.7% | 105% | 95.8% | 96.1% | 93.3% | 80.4% | 87.3% | 87.3% | 84.7% | 91.7% | 86.4% | 84.6% | 99.6% | 83.1% | 70.2% | 99.2% |
| CC/C=C\C[C@H](O)C/C=C1/C(=O)C=C[C@@H]1C/C=C\CCCC(=O)NC | 15% | 0.291% (active) | -27.9% (active) | 26.5% | -79.1% (active) | 27.7% | 8.54% (active) | -19% (active) | 6.09% (active) | -28.4% (active) | 0.814% (active) | 62.5% | 22.5% | -8.98% (active) | 13.6% | -94.5% (active) | -45.3% (active) | -72.2% (active) | -17.1% (active) |
| O=C1CC(c2nc3ccccc3[nH]2)CN1C1CCCCC1 (stereo not drawn) | 110% | 102% | 103% | 102% | 111% | 101% | 97.3% | 101% | 104% | 105% | 102% | 90.1% | 110% | 99.7% | 93.3% | 101% | 104% | 93.9% | 112% |
| COc1ccc(C(=O)/C=C/c2c[n+](=O)c3ccc(F)cc3n2[O-])cc1 | 110% | 102% | 90.9% | 106% | 129% | 96.8% | 102% | 106% | 101% | 101% | 106% | 106% | 103% | 95.1% | 104% | 111% | 92.1% | 94.2% | 111% |

Source: PubChem BioAssay (NCI)
